# Source: PubChem BioAssay (EPA / NIEHS)
# Several values for one entry are separate records, joined by “and”; a condition that tells them apart may be missing. Identical values can stand only once. Inconclusive results are not listed. The source holds several records for some structures; these can differ, active in one and inactive in another. Activity calls are given as the source filed them. How the source made its calls, unless noted: active means hit-call score of the fitted dose curve at least 0.9, where 1 is the maximum; inactive means score below 0.9.
# Experiments:
# [1] = ATG_NF_kB_CIS: Attagene CIS-FACTORIAL HepG2 Assay for human Nuclear Factor Kappa B (NF-kB) (AID 2282991); conditions: HepG2 Attagene cis-factorial NF-kB reporter mRNA; actives raise or lower the signal
# In short: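 Endpoint from a 52-component multiplexed HepG2 reporter panel: cis-regulated transcription units transiently transfected, 24 h dosing, reporter mRNA quantified by RT-PCR and capillary electrophoresis, scored as increase or decrease against DMSO.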
# [2] = ATG_NRF2_ARE_CIS: Attagene CIS-FACTORIAL HepG2 Assay for human Nuclear Factor Erythroid 2 Related Factor 2 (NFR2) response to Antioxidant Response Elements (ARE) (AID 2282992); conditions: HepG2 Attagene ARE/NRF2 reporter, transcription factor activity; actives raise or lower the signal;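 on AC50: reporter mRNA level measured by RT-PCR and capillary electrophoresis fluorescence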
# In short: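 Readout: reporter mRNA quantified by RT-PCR plus FAM-labelled primer extension, HpaI digestion and capillary electrophoresis, 24 h after dosing transfected HepG2 cells. Gain or loss of signal is fitted bidirectionally against DMSO baseline.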
# [3] = ATG_Oct_MLP_CIS: Attagene CIS-FACTORIAL HepG2 Assay for human Octamer-Binding Transcription Factor (Oct) (AID 2282993); conditions: HepG2 Attagene cis-factorial Oct reporter, mRNA; actives raise or lower the signal
# In short: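 HepG2, transient MRTU transfection, cis promoter elements; 24 h dosing; RT-PCR/CE fluorescence read-out of reporter mRNA; fit both directions vs DMSO.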
# [4] = molecular target: Cellular tumor antigen p53 (Homo sapiens) (UniProt P04637); assay: ATG_p53_CIS: Attagene CIS-FACTORIAL HepG2 Assay for human p53 Transcription Factor (AID 2282994); conditions: HepG2 p53 cis-element reporter, Attagene mRNA; actives raise or lower the signal
# Sequence of Cellular tumor antigen p53 (Homo sapiens) (P04637 whole entry, looked up): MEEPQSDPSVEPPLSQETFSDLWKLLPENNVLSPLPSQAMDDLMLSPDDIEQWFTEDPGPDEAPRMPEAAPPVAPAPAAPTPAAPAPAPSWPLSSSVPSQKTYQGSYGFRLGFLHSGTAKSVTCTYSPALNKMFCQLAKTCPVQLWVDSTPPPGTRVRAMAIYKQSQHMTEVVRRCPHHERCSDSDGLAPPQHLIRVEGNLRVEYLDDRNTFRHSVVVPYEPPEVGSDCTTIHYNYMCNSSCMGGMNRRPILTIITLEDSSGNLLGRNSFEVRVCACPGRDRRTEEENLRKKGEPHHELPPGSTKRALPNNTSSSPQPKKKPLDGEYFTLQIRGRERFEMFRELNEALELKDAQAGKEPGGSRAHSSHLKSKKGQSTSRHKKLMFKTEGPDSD
# In short: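 Read-out: reporter mRNA by RT-PCR plus capillary electrophoresis with fluorescence detection. Human HepG2 liver cells carried transfected multi-reporter cis-element constructs, dosed 24 h. Gain or loss of signal fitted bidirectionally against DMSO control.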
# [5] = BSK_3C_TissueFactor: BioMAP Diversity Plus: 3C Assay for Tissue Factor Biomarker Activity (AID 2282997); conditions: BioMAP 3C HUVEC, tissue factor biomarker readout; actives raise or lower the signal
# In short: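 Cells used were primary human umbilical vein endothelial cells. They were dosed with chemical, and after 24 h Tissue Factor was quantified by ELISA. Curves were fitted bidirectionally with DMSO as baseline.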
# [6] = BSK_3C_uPAR: BioMAP Diversity Plus: 3C Assay for Urokinase-type plasminogen activator receptor (uPAR) Biomarker Activity (AID 2282998); conditions: BioMAP 3C HUVEC, uPAR biomarker ELISA; actives raise or lower the signal
# In short: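 A multiplexed primary-cell system built on human umbilical vein endothelium was used, with chemical present for 24 h before reading. Cell-surface uPAR was detected by ELISA; signal change in either direction counted against DMSO.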
# [7] = BSK_3C_VCAM1: BioMAP Diversity Plus: 3C Assay for Vascular cell adhesion molecule 1 (VCAM1) Biomarker Activity (AID 2282999); conditions: BioMAP 3C HUVEC, VCAM1 ELISA, cytokine-stimulated; actives raise or lower the signal
# In short: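 Activity fitted in both directions relative to DMSO, with ELISA measurement of the surface marker on primary HUVEC (3C) at 24 h post-treatment; parallel SRB staining (0.1% SRB, TCA-fixed, 560 nm) flagged overt cytotoxicity.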
# [8] = BSK_4H_Eotaxin3: BioMAP Diversity Plus: 4H Assay for Eotaxin 3 Biomarker Activity (AID 2283000); conditions: primary human endothelial cells (HUVEC); actives raise or lower the signal;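 on outcome: CCL26 protein level quantified by ELISA in parallel with SRB cytotoxicity check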
# In short: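 Endothelial primary cells (human umbilical vein) exposed to compound for 24 h. ELISA detection of Eotaxin-3.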
# [9] = BSK_3C_Proliferation: Cell Proliferation Assessment in the BioMAP Diversity Plus: 3C Assay (AID 2283006); conditions: primary human endothelial cells (HUVEC);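 on AC50: potency may reflect either rise or fall in cell number versus DMSO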
# In short: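 Proliferation as total protein: sulforhodamine B (0.1%) stain of TCA-fixed subconfluent human umbilical vein endothelial cells, absorbance 560 nm, 48 h after dosing. Activity fitted in both directions against DMSO baseline.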
# [10] = molecular target: Nuclear receptor subfamily 1 group I member 2 (Homo sapiens) (UniProt O75469); assay: ATG_PXR_TRANS: Attagene TRANS-FACTORIAL HepG2 Assay for human Pregnane X Receptor (PXR) (AID 2283008; active means hit-call score of the fitted dose curve at least 0.9, where 1 is the maximum)
# In short: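 Trans-factorial format: exogenous NR-Gal4 fusion activity, not endogenous factor, in transfected human HepG2 liver cells. After 24 h dosing, RNA isolated, reverse-transcribed, amplified and resolved by capillary electrophoresis; induction scored versus DMSO.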
# [11] = molecular target: human RAR-related Orphan Receptor beta (RORb), RORB (gene 6096) (UniProt Q92753); assay: ATG_RORb_TRANS: Attagene TRANS-FACTORIAL HepG2 Assay for human RAR-related Orphan Receptor beta (RORb) (AID 2283010; active means hit-call score of the fitted dose curve at least 0.9, where 1 is the maximum)
# Sequence of human RAR-related Orphan Receptor beta (RORb), RORB (gene 6096) (Q92753 whole entry, looked up, the tested form may be a part): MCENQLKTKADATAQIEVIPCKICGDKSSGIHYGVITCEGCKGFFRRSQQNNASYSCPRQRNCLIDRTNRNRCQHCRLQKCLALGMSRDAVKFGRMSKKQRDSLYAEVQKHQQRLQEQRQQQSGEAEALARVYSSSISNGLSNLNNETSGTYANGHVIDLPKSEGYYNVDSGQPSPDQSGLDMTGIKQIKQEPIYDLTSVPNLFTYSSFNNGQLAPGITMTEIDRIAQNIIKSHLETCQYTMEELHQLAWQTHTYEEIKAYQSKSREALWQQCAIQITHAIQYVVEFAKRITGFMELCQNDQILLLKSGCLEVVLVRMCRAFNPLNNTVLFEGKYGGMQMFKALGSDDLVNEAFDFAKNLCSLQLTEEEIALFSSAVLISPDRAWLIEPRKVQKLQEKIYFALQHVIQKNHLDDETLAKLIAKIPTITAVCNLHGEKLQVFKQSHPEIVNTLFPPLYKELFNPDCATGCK
# In short: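 Read-out is reporter mRNA induction, quantified by RT-PCR with fluorescent capillary electrophoresis, 24 h post-dose in transiently transfected HepG2 expressing exogenous NR-Gal4 chimera. Activity fitted upward versus DMSO.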
# [12] = molecular target: human RAR-related Orphan Receptor gamma (RORg), RORC (gene 6097) (UniProt P51449); assay: ATG_RORg_TRANS: Attagene TRANS-FACTORIAL HepG2 Assay for human RAR-related Orphan Receptor gamma (RORg) (AID 2283011; active means hit-call score of the fitted dose curve at least 0.9, where 1 is the maximum)
# Sequence of human RAR-related Orphan Receptor gamma (RORg), RORC (gene 6097) (P51449 whole entry, looked up, the tested form may be a part): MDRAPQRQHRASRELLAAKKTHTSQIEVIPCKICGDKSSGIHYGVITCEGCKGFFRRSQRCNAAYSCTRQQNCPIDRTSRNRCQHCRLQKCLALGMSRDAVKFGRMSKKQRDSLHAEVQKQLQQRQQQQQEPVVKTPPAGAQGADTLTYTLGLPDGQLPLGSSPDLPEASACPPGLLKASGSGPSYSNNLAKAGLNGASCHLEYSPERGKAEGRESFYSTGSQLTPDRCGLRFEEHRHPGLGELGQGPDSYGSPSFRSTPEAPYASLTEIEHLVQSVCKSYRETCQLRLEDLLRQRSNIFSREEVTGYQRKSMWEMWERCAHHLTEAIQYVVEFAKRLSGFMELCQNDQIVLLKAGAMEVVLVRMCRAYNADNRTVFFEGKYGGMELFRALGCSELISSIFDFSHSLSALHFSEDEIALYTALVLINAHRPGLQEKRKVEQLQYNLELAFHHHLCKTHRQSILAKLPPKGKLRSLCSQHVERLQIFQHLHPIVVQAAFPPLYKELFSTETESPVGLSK
# In short: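 Activity is scored as increase in GAL4-UAS reporter mRNA over DMSO, detected by fluorescent RT-PCR and capillary electrophoresis in HepG2 cells transiently expressing a RORg-Gal4 chimera, 24 h after dosing.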
# [13] = molecular target: Retinoic acid receptor RXR-alpha (Homo sapiens) (UniProt P19793); assay: ATG_RXRa_TRANS: Attagene TRANS-FACTORIAL HepG2 Assay for human Retinoid X Receptor alpha (RXRa) (AID 2283012; active means hit-call score of the fitted dose curve at least 0.9, where 1 is the maximum)
# Sequence of Retinoic acid receptor RXR-alpha (Homo sapiens) (P19793 whole entry, looked up, the tested form may be a part): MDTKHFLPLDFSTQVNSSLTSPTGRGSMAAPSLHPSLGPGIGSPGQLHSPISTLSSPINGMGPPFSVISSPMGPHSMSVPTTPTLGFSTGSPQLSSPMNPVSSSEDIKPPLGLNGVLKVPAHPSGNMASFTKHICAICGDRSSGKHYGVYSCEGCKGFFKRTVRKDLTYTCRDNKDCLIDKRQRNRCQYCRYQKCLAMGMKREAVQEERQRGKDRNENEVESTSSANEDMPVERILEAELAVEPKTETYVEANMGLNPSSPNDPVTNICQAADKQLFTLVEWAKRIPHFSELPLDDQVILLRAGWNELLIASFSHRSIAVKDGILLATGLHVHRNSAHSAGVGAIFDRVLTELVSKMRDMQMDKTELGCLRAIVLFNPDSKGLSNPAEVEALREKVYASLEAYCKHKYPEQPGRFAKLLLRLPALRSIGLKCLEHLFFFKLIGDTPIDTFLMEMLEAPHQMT
# In short: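 TRANS format reporting activity of exogenous RXRa-Gal4 chimera in transiently transfected HepG2, 24 h exposure. Reporter transcripts quantified by RT-PCR with capillary electrophoresis, with gain of signal scored relative to DMSO.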
# [14] = molecular target: human Peroxisome Proliferator-activated Receptor alpha (PPARa), PPARA (gene 5465) (UniProt Q07869); assay: ATG_PPARa_TRANS: Attagene TRANS-FACTORIAL HepG2 Assay for human Peroxisome Proliferator-activated Receptor alpha (PPARa) (AID 2283001; active means hit-call score of the fitted dose curve at least 0.9, where 1 is the maximum;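 on AC50: potency for gain of reporter signal over DMSO so agonist or activator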)
# Sequence of human Peroxisome Proliferator-activated Receptor alpha (PPARa), PPARA (gene 5465) (Q07869 whole entry, looked up, the tested form may be a part): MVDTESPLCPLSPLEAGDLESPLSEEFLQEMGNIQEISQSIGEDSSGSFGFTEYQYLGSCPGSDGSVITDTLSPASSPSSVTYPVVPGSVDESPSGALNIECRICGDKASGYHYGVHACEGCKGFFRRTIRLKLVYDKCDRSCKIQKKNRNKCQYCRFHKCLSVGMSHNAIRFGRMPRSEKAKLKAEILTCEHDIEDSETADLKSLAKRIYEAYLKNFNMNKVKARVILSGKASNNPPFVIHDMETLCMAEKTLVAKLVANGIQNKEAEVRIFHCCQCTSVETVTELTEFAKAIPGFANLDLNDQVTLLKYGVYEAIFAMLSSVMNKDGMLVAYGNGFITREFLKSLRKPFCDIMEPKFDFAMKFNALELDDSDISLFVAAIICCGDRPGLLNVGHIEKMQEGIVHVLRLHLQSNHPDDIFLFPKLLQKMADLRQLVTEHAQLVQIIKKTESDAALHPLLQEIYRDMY
# In short: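 Reporter transcripts quantified by RT-PCR plus capillary electrophoresis after 24 h treatment, fitted upward relative to DMSO. Cells: human HepG2 transiently carrying multiple GAL4-UAS reporter units driven by NR-Gal4 chimeras.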
# [15] = molecular target: human Peroxisome Proliferator-activated Receptor delta (PPARd), PPARD (gene 5467) (UniProt Q03181); assay: ATG_PPARd_TRANS: Attagene TRANS-FACTORIAL HepG2 Assay for human Peroxisome Proliferator-activated Receptor delta (PPARd) (AID 2283002; active means hit-call score of the fitted dose curve at least 0.9, where 1 is the maximum)
# Sequence of human Peroxisome Proliferator-activated Receptor delta (PPARd), PPARD (gene 5467) (Q03181 whole entry, looked up): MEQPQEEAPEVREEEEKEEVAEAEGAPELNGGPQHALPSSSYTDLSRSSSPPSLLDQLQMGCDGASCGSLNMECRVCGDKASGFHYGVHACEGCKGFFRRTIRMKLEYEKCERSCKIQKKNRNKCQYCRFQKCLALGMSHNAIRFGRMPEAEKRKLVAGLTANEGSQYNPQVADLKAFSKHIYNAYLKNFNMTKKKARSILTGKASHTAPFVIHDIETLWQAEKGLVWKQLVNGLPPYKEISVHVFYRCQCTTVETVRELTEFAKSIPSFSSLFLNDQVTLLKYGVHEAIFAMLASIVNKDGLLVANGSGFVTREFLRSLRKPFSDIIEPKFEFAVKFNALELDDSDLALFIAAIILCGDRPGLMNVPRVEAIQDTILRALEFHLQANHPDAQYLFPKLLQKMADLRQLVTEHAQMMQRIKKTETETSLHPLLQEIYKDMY
# In short: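 Cell-based TRANS reporter: HepG2, transient MRTU transfection, 24 h exposure. Readout = reporter mRNA (RT-PCR/CE, 6-FAM). Gain-of-signal fit vs DMSO control.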
# [16] = molecular target: human Retinoic Acid Receptor beta (RARb), RARB (gene 5915) (UniProt P10826); assay: ATG_RARb_TRANS: Attagene TRANS-FACTORIAL HepG2 Assay for human Retinoic Acid Receptor beta (AID 2283004; active means hit-call score of the fitted dose curve at least 0.9, where 1 is the maximum)
# Sequence of human Retinoic Acid Receptor beta (RARb), RARB (gene 5915) (P10826 whole entry, looked up, the tested form may be a part): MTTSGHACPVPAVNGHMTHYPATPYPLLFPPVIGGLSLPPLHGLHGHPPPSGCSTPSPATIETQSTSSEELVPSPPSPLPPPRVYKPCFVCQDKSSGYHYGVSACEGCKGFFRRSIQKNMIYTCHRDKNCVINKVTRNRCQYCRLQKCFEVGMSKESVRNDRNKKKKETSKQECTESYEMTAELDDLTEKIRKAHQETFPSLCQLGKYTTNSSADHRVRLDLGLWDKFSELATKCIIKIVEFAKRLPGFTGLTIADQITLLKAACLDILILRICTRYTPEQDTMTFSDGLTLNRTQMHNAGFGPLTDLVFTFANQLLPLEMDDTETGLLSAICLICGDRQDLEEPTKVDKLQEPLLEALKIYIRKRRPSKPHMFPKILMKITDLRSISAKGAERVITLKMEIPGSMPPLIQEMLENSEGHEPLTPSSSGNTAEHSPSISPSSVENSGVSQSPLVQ
# In short: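 HepG2, transient MRTU transfection, NR–Gal4 chimera, 24 h treatment; RT-PCR plus CE fluorescence detection of reporter mRNA; gain of signal vs DMSO.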
# [17] = molecular target: Retinoic acid receptor alpha (Homo sapiens) (UniProt P10276); assay: ATG_RARa_TRANS: Attagene TRANS-FACTORIAL HepG2 Assay for human Retinoic Acid Receptor alpha (RARa) (AID 2283005; active means hit-call score of the fitted dose curve at least 0.9, where 1 is the maximum)
# Sequence of Retinoic acid receptor alpha (Homo sapiens) (P10276 whole entry, looked up, the tested form may be a part): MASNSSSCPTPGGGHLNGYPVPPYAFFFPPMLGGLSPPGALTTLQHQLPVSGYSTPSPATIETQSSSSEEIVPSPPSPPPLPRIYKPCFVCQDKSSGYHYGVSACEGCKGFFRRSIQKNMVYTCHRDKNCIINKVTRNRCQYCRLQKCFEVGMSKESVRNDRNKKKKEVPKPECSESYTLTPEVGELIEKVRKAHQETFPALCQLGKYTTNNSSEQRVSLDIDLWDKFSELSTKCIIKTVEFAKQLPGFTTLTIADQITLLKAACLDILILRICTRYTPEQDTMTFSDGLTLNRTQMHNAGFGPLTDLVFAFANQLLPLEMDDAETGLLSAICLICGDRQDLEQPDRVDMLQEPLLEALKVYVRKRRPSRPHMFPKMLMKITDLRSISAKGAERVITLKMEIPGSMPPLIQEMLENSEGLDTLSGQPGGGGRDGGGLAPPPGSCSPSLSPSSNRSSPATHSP
# In short: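 Reporter transcripts, measured by RT-PCR with fluorescent labeling and capillary electrophoresis after 24 h dosing, reflect activity of an exogenous human RARa–GAL4 fusion in transiently transfected HepG2. Fitted for increase relative to DMSO.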
# [18] = molecular target: Peroxisome proliferator-activated receptor gamma (Homo sapiens) (UniProt P37231); assay: ATG_PPARg_TRANS: Attagene TRANS-FACTORIAL HepG2 Assay for human Peroxisome Proliferator-activated Receptor-gamma (PPARg) (AID 2283007; active means hit-call score of the fitted dose curve at least 0.9, where 1 is the maximum)
# Sequence of Peroxisome proliferator-activated receptor gamma (Homo sapiens) (P37231 whole entry, looked up, the tested form may be a part): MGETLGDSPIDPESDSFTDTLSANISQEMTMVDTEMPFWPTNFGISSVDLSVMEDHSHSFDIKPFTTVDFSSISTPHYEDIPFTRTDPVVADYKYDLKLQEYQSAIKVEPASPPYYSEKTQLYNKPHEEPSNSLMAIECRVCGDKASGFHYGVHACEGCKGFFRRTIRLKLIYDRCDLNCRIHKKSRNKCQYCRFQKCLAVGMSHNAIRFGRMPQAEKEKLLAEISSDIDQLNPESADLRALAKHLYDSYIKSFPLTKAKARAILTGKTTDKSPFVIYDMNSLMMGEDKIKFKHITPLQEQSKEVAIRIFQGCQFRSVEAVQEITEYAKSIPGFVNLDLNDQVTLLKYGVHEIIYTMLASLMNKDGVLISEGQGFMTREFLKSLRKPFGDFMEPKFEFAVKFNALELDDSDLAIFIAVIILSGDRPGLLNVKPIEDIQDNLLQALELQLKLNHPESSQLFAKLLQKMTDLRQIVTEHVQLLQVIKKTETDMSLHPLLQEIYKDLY
# In short: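 Endpoint reflects upward reporter mRNA change versus DMSO controls. Setup: transiently transfected HepG2, GAL4-UAS reporters driven by chimeric NR-Gal4, 24 h incubation, RT-PCR with capillary electrophoresis read-out.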
# [19] = molecular target: human Retinoic Acid Receptor gamma (RARg), RARG (gene 5916) (UniProt P13631); assay: ATG_RARg_TRANS: Attagene TRANS-FACTORIAL HepG2 Assay for human Retinoic Acid Receptor gamma (RARg) (AID 2283009; active means hit-call score of the fitted dose curve at least 0.9, where 1 is the maximum;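 on AC50: AC50 is for reporter induction above DMSO meaning RARg activation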)
# Sequence of human Retinoic Acid Receptor gamma (RARg), RARG (gene 5916) (P13631 whole entry, looked up, the tested form may be a part): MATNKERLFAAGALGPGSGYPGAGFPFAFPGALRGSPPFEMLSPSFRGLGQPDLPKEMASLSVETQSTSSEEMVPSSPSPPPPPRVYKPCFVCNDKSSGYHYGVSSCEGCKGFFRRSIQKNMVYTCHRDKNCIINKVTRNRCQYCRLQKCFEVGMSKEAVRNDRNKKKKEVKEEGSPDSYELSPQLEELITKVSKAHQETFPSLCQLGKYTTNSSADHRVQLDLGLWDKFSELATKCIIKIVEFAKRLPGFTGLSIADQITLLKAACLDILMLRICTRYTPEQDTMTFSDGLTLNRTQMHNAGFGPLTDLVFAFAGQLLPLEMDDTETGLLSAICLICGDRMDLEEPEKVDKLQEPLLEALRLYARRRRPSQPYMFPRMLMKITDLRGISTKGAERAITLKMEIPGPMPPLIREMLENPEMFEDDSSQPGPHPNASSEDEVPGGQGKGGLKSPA
# In short: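 Transactivation of exogenous RARg-Gal4 fusion measured as reporter transcript induction after 24 h in transfected HepG2 cells. RNA reverse-transcribed, amplified, fluorescently labeled and resolved by capillary electrophoresis; increase relative to DMSO.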
compound,measurement,setting,value
O=C(NO)c1ccccc1,AC50,[1],22 µM (active) [middle of 4 runs]
same,AC50,[2],16.2 µM (active) and 18.5 µM (active)
same,outcome,[2],inactive
same,outcome,[3],inactive
same,AC50,[4],35.3 µM (active) [middle of 4 runs]
same,outcome,[5],inactive
same,outcome,[6],inactive
same,outcome,[7],inactive
same,outcome,[8],inactive
same,outcome,[9],inactive
same,outcome,[10],inactive
same,outcome,[11],inactive
same,outcome,[12],inactive
same,outcome,[13],inactive
O=P(O)(O)CCC(F)(F)C(F)(F)C(F)(F)C(F)(F)C(F)(F)C(F)(F)C(F)(F)C(F)(F)F,outcome,[1],inactive
same,outcome,[2],inactive
same,outcome,[3],inactive
same,outcome,[4],inactive
same,outcome,[5],inactive
same,outcome,[7],inactive
same,AC50,[8],41.5 µM (active) and 28.8 µM (active)
same,outcome,[14],inactive
same,outcome,[15],inactive
same,outcome,[16],inactive
same,outcome,[17],inactive
same,AC50,[9],30 µM (active) and 30.1 µM (active)
same,outcome,[18],inactive
same,outcome,[11],inactive
same,outcome,[13],inactive
C[N+](C)(CCCNS(=O)(=O)CCC(F)(F)C(F)(F)C(F)(F)C(F)(F)C(F)(F)C(F)(F)F)CC(=O)[O-],outcome,[1],inactive
same,AC50,[2],0.00659 µM (active)
same,outcome,[3],inactive
same,outcome,[4],inactive
same,outcome,[14],inactive
same,outcome,[15],inactive
same,outcome,[16],inactive
same,outcome,[17],inactive
same,outcome,[18],inactive
same,AC50,[10],0.00287 µM (active)
same,outcome,[19],inactive
same,outcome,[13],inactive
Cc1ccc(C(=O)c2ccccc2)cc1,outcome,[1],inactive
same,AC50,[2],28 µM (active)
same,outcome,[3],inactive
same,outcome,[4],inactive
same,AC50,[5],11.3 µM (active)
same,AC50,[7],26.3 µM (active)
same,AC50,[8],28.4 µM (active)
same,AC50,[9],32.1 µM (active)
same,AC50,[18],100 µM (active)
same,outcome,[11],inactive
same,outcome,[13],inactive
Cc1cc(Cc2cc(C)cc(C(C)(C)C)c2O)c(O)c(C(C)(C)C)c1,outcome,[1],inactive
same,outcome,[2],inactive
same,outcome,[3],inactive
same,outcome,[4],inactive
same,outcome,[14],inactive
same,outcome,[15],inactive
same,outcome,[16],inactive
same,outcome,[17],inactive
same,AC50,[18],12.6 µM (active)
same,outcome,[19],inactive
O=P(O)(O)CCC(F)(F)C(F)(F)C(F)(F)C(F)(F)C(F)(F)C(F)(F)F,outcome,[1],inactive
same,outcome,[2],inactive
same,outcome,[3],inactive
same,outcome,[4],inactive
same,outcome,[5],inactive
same,outcome,[6],inactive
same,outcome,[7],inactive
same,AC50,[8],0.447 µM (active)
same,outcome,[8],inactive
same,outcome,[14],inactive
same,outcome,[15],inactive
same,outcome,[16],inactive
same,outcome,[9],inactive
same,outcome,[18],inactive
same,outcome,[19],inactive
same,outcome,[11],inactive
same,outcome,[13],inactive
CCCCCCCCCCCC[N+](C)(C)Cc1ccccc1,outcome,[1],inactive
same,AC50,[2],9.38 µM (active)
same,outcome,[2],inactive
same,AC50,[14],68.2 µM (active)
same,outcome,[14],inactive
same,outcome,[15],inactive
same,outcome,[18],inactive
same,outcome,[10],inactive
same,AC50,[19],155 µM (active)
same,outcome,[11],inactive
same,outcome,[13],inactive
C=CC(C)(CCC=C(C)C)OC(C)=O (stereo unspecified),outcome,[1],inactive
same,outcome,[2],inactive
same,outcome,[3],inactive
same,outcome,[4],inactive
same,AC50,[5],27.8 µM (active)
same,outcome,[7],inactive
same,AC50,[8],34.2 µM (active)
same,outcome,[14],inactive
same,AC50,[9],34.2 µM (active)
same,outcome,[18],inactive
same,AC50,[10],29.5 µM (active)
same,outcome,[11],inactive
same,outcome,[13],inactive
C=COC(=O)C(C)(C)CCCCCC,outcome,[1],inactive
same,AC50,[2],142 µM (active)
same,outcome,[3],inactive
same,outcome,[4],inactive
same,AC50,[5],29.9 µM (active)
same,AC50,[6],31.3 µM (active)
same,AC50,[7],34.4 µM (active)
same,AC50,[8],30.3 µM (active)
same,outcome,[14],inactive
same,outcome,[15],inactive
same,AC50,[9],26.7 µM (active)
same,outcome,[18],inactive
same,outcome,[13],inactive
